# RGS8-Gao reg: human RGS8-Galphao interaction regulation; response (percent of control binding), % at 10 µM; P09471; multiplexed bead flow cytometry, RGS8-Galphao binding; actives lie on both sides; 220,000 tested, 0.34% active; in the data active means response below about 60% or above about 140%; inactive means in between;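 further: Galphao activated as the GDP aluminium fluoride complex binding bead-coupled RGS8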
# Target sequence (P09471 whole entry, looked up): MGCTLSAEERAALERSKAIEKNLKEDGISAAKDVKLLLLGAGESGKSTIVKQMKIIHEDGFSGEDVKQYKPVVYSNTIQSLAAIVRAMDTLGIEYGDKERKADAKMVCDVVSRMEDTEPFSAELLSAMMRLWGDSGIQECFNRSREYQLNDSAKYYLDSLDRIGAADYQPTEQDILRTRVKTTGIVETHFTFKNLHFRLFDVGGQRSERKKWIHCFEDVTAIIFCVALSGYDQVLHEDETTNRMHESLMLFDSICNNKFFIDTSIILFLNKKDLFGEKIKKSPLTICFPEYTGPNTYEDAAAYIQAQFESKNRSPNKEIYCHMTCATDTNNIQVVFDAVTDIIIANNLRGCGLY
# Avidin bead fluor: compound fluoresces at 488/530 nm on avidin beads; compound fluorescence 488/530 nm, flow cytometry; active compounds read high; fluorescence (KMESF) at 10 µM; 220,000 tested, 0.38% active; AID 1775; in the data active means fluorescence above about 47
# GSH bead fluor: GSH bead compound fluorescence profile | AID 1776 | fluorescence (KMESF) at 10 µM | 190,000 tested, 0.25% active | GSH beads flow cytometry, compound fluorescence 488/530 nm; active compounds read high; in the data active means fluorescence above about 89;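 further: glutathione beads carrying GST-tagged Bcl family fusion proteins plus one bare bead set; values are compound well signal with DMSO vehicle wells as background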
# RGS16-Gao HTS: RGS16-Galphao interaction regulator (human); O15492+P09471; binding response (% of control), % at 10 µM; bead-based flow cytometry RGS16-Galphao binding, fluorescence; actives lie on both sides; AID 1441; 220,000 tested, 0.38% active;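 further: Galphao activated by GDP with aluminum fluoride before binding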
# Target sequence (O15492 whole entry, looked up): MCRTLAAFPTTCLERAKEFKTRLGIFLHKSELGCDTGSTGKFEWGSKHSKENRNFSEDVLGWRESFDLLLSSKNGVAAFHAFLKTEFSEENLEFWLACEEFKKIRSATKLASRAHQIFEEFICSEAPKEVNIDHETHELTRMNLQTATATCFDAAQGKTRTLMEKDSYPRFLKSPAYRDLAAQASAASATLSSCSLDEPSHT
# Target sequence (P09471 whole entry, looked up): as the sequence (P09471 whole entry, looked up) above
# RGS4-Gao reg: modulates binding of RGS4 to human Galphao; P09471; Multiplexed bead flow cytometry; actives lie on both sides; binding response (% of control), % at 10 µM; 220,000 tested, 0.33% active; in the data active means binding response below about 49% or above about 150%; inactive means in between;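 further: fluorescent Galphao activated with aluminum fluoride binding bead-coupled RGS4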
# RGS7-Gao: modulates binding of RGS7 to human Galphao | P09471 | Multiplexed bead flow cytometry; actives lie on both sides | binding response (% of control), % at 10 µM | 220,000 tested, 0.35% active | AID 1439; in the data active means binding response below about 49% or above about 150%; inconclusive means no clear call, values can overlap the other calls; inactive means in between;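 further: fluorescent Galphao held in activated GDP-AlF4 state binding bead-coupled RGS7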
# RGS-Gao: RGS4-Galphao interaction regulator (human). shares compounds with RGS16-Gao HTS. multiplexed bead flow cytometry, RGS–Galpha-o binding. RGS4–Galpha-o binding response, % at 10 µM. 1,600 tested, 99% active;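 further: fluorescently labeled Galpha-o bound to GDP with aluminium fluoride binding biotinylated RGS beads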
# Biotin-avidin: counter-screen: compounds disrupting biotin binding to avidin beads. inhibition, % at 10 µM. streptavidin beads, fluorescein-biotin binding, flow cytometry. 1,700 tested, under 10 active. shares compounds with RGS16-Gao HTS;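 active means inhibition above 50%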;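 further: median green fluorescence of gated singlet beads compared with DMSO control wells; 0% = DMSO wells and 100% = complete loss of bead fluorescence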
# RGS8-Gao confirm: confirmation of regulators of human RGS8-Galphao interaction; shares compounds with RGS16-Gao HTS; bead-based flow cytometry RGS8-Galphao binding, fluorescence; actives lie on both sides; binding response (% of control), % at 10 µM; 1,700 tested, 3% active; AID 1836; in the data active means binding response below about 72% or above about 130%; inactive means in between;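 further: Galphao activated as GDP AlF4 complex before binding bead RGS8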
# RGS7-Gao confirm: confirmation of regulators of human RGS7-Galphao interaction; shares compounds with RGS16-Gao HTS; bead-based flow cytometry RGS7-Galphao binding; actives lie on both sides; response (percent of control binding), % at 10 µM; 1,700 tested, 7.8% active; AID 1837; in the data active means response below about 75% or above about 130%; inactive means in between;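 further: fluorescent Galphao activated with GDP and aluminum fluoride binding bead-coupled RGS7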
# RGS16-Gao single: RGS16-Galphao interaction regulation, single point confirmation; shares compounds with RGS16-Gao HTS; bead-based flow cytometry, RGS16-Galphao binding; actives lie on both sides; response (% of control binding), % at 10 µM; 1,700 tested, 4% active; AID 1838; in the data active means response below about 74% or above about 130%; inactive means in between;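 further: Galphao activated as the GDP aluminium fluoride complex binding bead-coupled RGS16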
# RGS4-Gao confirm: RGS4-Galphao interaction regulation, single point confirmation | shares compounds with RGS16-Gao HTS | AID 1840 | RGS4-Galphao binding, multiplexed bead flow cytometry; actives lie on both sides | 1,700 tested, 4% active | binding response (% of control), % at 10 µM; in the data active means binding response below about 74% or above about 130%; inactive means in between
# RGS19-Gao single: RGS19-Galphao interaction regulation, single point confirmation | response (percent of control binding), % at 10 µM | 1,700 tested, 5% active | bead-based flow cytometry RGS19-Galphao binding; actives lie on both sides | shares compounds with RGS16-Gao HTS; in the data active means response below about 50% or above about 160%; inactive means in between;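 further: 100% = no compound control and 0% = blank background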
# * hit, by the source's call; ? = inconclusive; nt = no result shown; + = active, no number; [ ] = another dose, or the depositor's remark. Shown are actives, neighbours in structure and some others; about 1.2% of the full set was active somewhere. Unless noted, how the calls were made is not given here.
SMILES,RGS8-Gao reg,Avidin bead fluor,GSH bead fluor,RGS16-Gao HTS,RGS4-Gao reg,RGS7-Gao,Biotin-avidin,RGS8-Gao confirm,RGS7-Gao confirm,RGS16-Gao single,RGS4-Gao confirm,RGS19-Gao single,others
COc1ccc(OC)c2sc(NC(=O)C3=COCCO3)nc12,102,7,25,102,104,105,nt,nt,nt,nt,nt,nt,
CCC(C)c1ccccc1NC(=O)C(C)NCCN(C)C (configuration not stated),95,6,nt,97,97,?,nt,nt,nt,nt,nt,nt,
Cc1cc(=O)oc2cc(OC(C)C(=O)N3CCOCC3)ccc12 (configuration not stated),99,13,7,91,93,96,nt,nt,nt,nt,nt,nt,
O/N=C/c1ccc(OCc2ccccc2)c(Cl)c1,82,7,12,51,88,92,nt,nt,nt,nt,nt,nt,
COc1cc2c(cc1OC)C(C(=O)NCc1cccnc1)C(c1cccnc1)N(C)C2=O (configuration not stated),97,174*,26,110,119,170*[activator],nt,nt,nt,nt,nt,nt,RGS-Gao=119*
O=C(Nc1ccccc1F)C1CCN(C(=O)Cc2ccccc2)CC1,95,2,28,63,109,104,nt,nt,nt,nt,nt,nt,
COCCN1C(=O)c2ccccc2C(C(=O)NCCN(C)C)C1c1ccc(F)cc1 (configuration not stated),96,32,24,96,91,93,nt,nt,nt,nt,nt,nt,
O=C(CSc1nnnn1-c1ccc2c(c1)OCCO2)N1CCN(C(=O)c2ccco2)CC1,97,12,13,99,99,97,nt,nt,nt,nt,nt,nt,
Cc1[nH]cnc1CSCc1ccc(Cl)cc1,147*[activator],3,10,192*[activator],134,134,-2,114,117,111,113,98,RGS-Gao=134*
CCn1c(Sc2nc(C)nc3scc(-c4cccs4)c23)n[nH]c1=O,nt,nt,41,nt,nt,nt,0,99,101,97,101,85,
Cc1ccc(OCC(=O)N2CCc3ccccc32)cc1,80,7,7,41,94,96,nt,nt,nt,nt,nt,nt,
C#Cc1ccc([C@@H]2C=C(C(=O)Nc3ccccc3)O[C@H](OCC)[C@H]2CCCO)cc1,17*,0,18,11*,22*,12*,1,105,101,105,100,100,
O=C(O)c1ccccc1S(=O)(=O)NCC(O)COC1CCCCC1 (configuration not stated),102,15,30,102,101,100,nt,nt,nt,nt,nt,nt,
COC(=O)CCC(=O)Nc1sc(C)c(C)c1C(N)=O,nt,nt,44,nt,nt,nt,0,82,73*,70*,69*,44*,
CCN1CCCC1CNC(=O)C(=O)Nc1ccccc1OC (configuration not stated),104,62*,13,108,101,153*[activator],nt,nt,nt,nt,nt,nt,RGS-Gao=101*
COc1ccccc1-n1cc(-c2ccc(Cl)cc2)[nH]c1=O,103,17,7,98,98,99,nt,nt,nt,nt,nt,nt,
O=C(c1ccc(S(=O)(=O)NCC2CCCO2)cc1)N1CCN(c2cccc(Cl)c2)CC1 (configuration not stated),101,11,17,103,102,?,nt,nt,nt,nt,nt,nt,
COC(=O)c1ccccc1NC(=O)CN1C(=O)CSC1=O,nt,nt,41,nt,nt,nt,1,100,99,100,99,89,
COc1cc(OC)c(OC)cc1NC(=O)CC1COc2ccccc2O1 (configuration not stated),102,8,17,105,105,102,nt,nt,nt,nt,nt,nt,
O=C(CSC1=NCCS1)N1CCN(c2ccccc2)CC1,90,4,25,78,90,94,nt,nt,nt,nt,nt,nt,
O=C(NC1=NCCS1)c1sc2ccccc2c1Cl,nt,nt,17,114,nt,nt,1,103,100,104,101,85,
CC(C)(C)OC(=O)N1CCC(c2cc(=O)n3[nH]c(-c4ccc(Cl)cc4)cc3n2)CC1,47*,0,23,6,33*,44*,-2,102,95,101,99,88,
O=C(NCC(=O)N(CC1CCCO1)C(C(=O)NC1CCCCC1)c1ccc(F)cc1)c1ccco1 (configuration not stated),94,175*,10,106,165*[activator],237*[activator],1,99,98,99,99,102,
COC(OC)c1ccnc(-c2ccc(OC(=O)c3ccccc3)cc2)n1,90,10,10,89,88,?,nt,nt,nt,nt,nt,nt,
Cc1ccc(NC(=O)C2(c3cccs3)CCOCC2)cc1C,99,11,14,105,99,98,nt,nt,nt,nt,nt,nt,
SMILES,RGS8-Gao reg,Avidin bead fluor,GSH bead fluor,RGS16-Gao HTS,RGS4-Gao reg,RGS7-Gao,Biotin-avidin,RGS8-Gao confirm,RGS7-Gao confirm,RGS16-Gao single,RGS4-Gao confirm,RGS19-Gao single,others
CC(=O)c1cc(C#N)c(SCC(=O)OC(C)C)nc1C,103,9,17,101,99,97,nt,nt,nt,nt,nt,nt,
C#Cc1ccc([C@H]2C=C(C(=O)NCc3ccccc3)O[C@@H](OCC)[C@@H]2CCCO)cc1,103,6,21,100,101,101,nt,nt,nt,nt,nt,nt,
O=C(NNc1cc(N2CCOCC2)nc(N2CCOCC2)n1)c1ccc(Cl)cc1Cl,23*,0,9,10*,21*,12*,-1,93,88,91,91,89,
Cc1cc(NC(=O)c2ccccc2-c2ccccc2)ccc1Br,124,15,4,226*[activator],108,110,0,102,102,99,101,91,RGS-Gao=108*
NC(=O)CC[C@H](NC(=O)c1ccc(F)cc1)C(=O)OCC(=O)Nc1ccc(N2CCOCC2)cc1,103,2,5,112,103,101,nt,nt,nt,nt,nt,nt,
O=C(CSc1nnc2n1CCCN2)c1ccc(Cl)cc1,-19*,-5,11,88,+[activator],-278*,2,100,104,102,105,100,
CCOC(=O)c1cc[nH]c1C,98,8,25,100,101,98,nt,nt,nt,nt,nt,nt,
COCCn1c(SCC(=O)Nc2nnc(C)s2)nnc1-c1ccncc1,nt,nt,17,nt,nt,nt,0,96,101,96,104,105,
Cc1ccc(NC(=O)CN2CCN(CCN=CC3=C(O)CC(c4ccc(C)cc4)CC3=O)CC2)cc1 (configuration not stated),98,11,23,101,102,100,nt,nt,nt,nt,nt,nt,
